Test results: PubChem BioAssay (NCI)
This is part of a sample that, as a whole, favours compounds with a hit. Of some 79,000 tested, about 15% had one in any assay. Activity calls are given as the source filed them. No stated cut-off is given here; in the data, active means growth inhibition above about 70%; inactive means the rest.

Columns and labels:
[1] = NCI Yeast Anticancer Drug Screen. Data for the rad50 strain (AID 155);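 further: 0% = growth of vehicle-only cultures of the same strain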; conditions: S. cerevisiae rad50 strain growth inhibition; at 50.0 µM; active compounds read high
In short: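 Growth of the mutant yeast was measured after compound exposure and referenced to vehicle-treated cultures.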

[2] = NCI Yeast Anticancer Drug Screen. Data for the mec2-1 strain (AID 157); conditions: S. cerevisiae mec2-1 strain, at 50.0 µM, active compounds read high
In short: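 Vehicle-treated cultures served as reference for growth inhibition of compound-exposed mec2-1 yeast.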

[3] = NCI Yeast Anticancer Drug Screen. Data for the sgs1 mgt1 strain (AID 161);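 further: 0% = growth of cultures given vehicle only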; conditions: S. cerevisiae sgs1 mgt1 strain, at 50.0 µM, active compounds read high
In short: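 Inhibition of yeast growth, normalised to vehicle-treated controls, is reported for a strain bearing genetic alterations in DNA damage repair.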

[4] = NCI Yeast Anticancer Drug Screen. Data for the cln2 rad14 strain (AID 165);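 further: 0% = growth equal to vehicle treated cultures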; conditions: S. cerevisiae cln2 rad14 strain, at 50.0 µM, active compounds read high
In short: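 Each compound was tested on cln2 rad14 yeast. Inhibition of growth was calculated against vehicle-exposed controls.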

[5] = NCI Yeast Anticancer Drug Screen. Data for the bub3 strain (AID 167); conditions: S. cerevisiae bub3 mutant strain, at 50.0 µM, active compounds read high
In short: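 Whole-cell yeast assay. The mutant strain was incubated with compounds, and growth inhibition was determined by comparison with vehicle-treated cells.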

[6] = NCI Yeast Anticancer Drug Screen. Data for the mlh1 rad18 strain (AID 175); conditions: S. cerevisiae mlh1 rad18 strain growth inhibition; at 50.0 µM; active compounds read high
In short: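 Vehicle-treated cultures served as the reference for growth inhibition in a yeast strain carrying DNA damage repair alterations exposed to each compound.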

Measured: growth inhibition

CCC(O)C(CC)[N+](=O)[O-] (stereo not given)
inactive: [1] -4.45% | [2] -17.4% | [3] -2.75% | [4] 4.05% | [5] -2.8% | [6] 5.5%

CC(=O)[C@@]1(c2ccccc2)N(C(=O)c2ccccc2)[C@@]1(C)C(=O)c1ccccc1
inactive: [1] 22.1% | [2] 2.25% | [3] 14.4% | [4] 53.1% | [5] 3.85% | [6] -0.75%

CCCCCc1nc2c(c(=O)n(C)c(=O)n2C)n1C
inactive: [1] 14.2% | [2] -9.35% | [3] -1% | [4] 0% | [5] 6% | [6] 17.6%

CN1CCN(C2CCCc3ccccc3C2=O)CC1 (stereo not given)
inactive: [1] 21.9% | [2] -10.6% | [3] 4.75% | [4] -36% | [5] -15.5% | [6] 13.4%

CCCCOc1ccc(/C=C/C(=O)OCC(CC)CCCC)cc1 (stereo not given)
inactive: [1] -10.2% | [2] -6.2% | [3] 12.4% | [4] -63.4% | [5] 12.2% | [6] -9.05%

COC(=O)/C=C/c1cc2c(cc1-c1c(C(=O)O)cc(OC)c(OC)c1OC)OCO2
inactive: [1] -11.2% | [2] -0.55% | [3] -18.8% | [4] -3.4% | [5] -28.4% | [6] -8.05%

COc1cc(Cl)ccc1NC(=O)COc1ccc(Cl)cc1
inactive: [1] 4.55% | [2] 0.5% | [3] -12.8% | [4] -3.6% | [5] 20% | [6] -17.1%

CC(=O)N(C(=O)CC(=O)NN)c1ccc(Cl)cc1
inactive: [1] -19.1% | [2] -21.3% | [3] 3.65% | [4] 26.3% | [5] 6.95% | [6] 26%

CC/C(CC(=O)CCC(=O)Nc1ccccc1[N+](=O)[O-])=N/NC(=O)C[n+]1ccccc1
inactive: [1] -1.8% | [2] 6.9% | [3] -56.1% | [4] 16.4% | [5] -1.35% | [6] -12.7%

CC[N+](C)(CC)CCl
inactive: [1] -49.2% | [2] -17.9% | [3] -20.8% | [4] -45.4% | [5] 7.6% | [6] -1.65%

CC(=O)[O-].O=S(=O)(Nc1ncccn1)c1ccc(N=Cc2ccccc2O)cc1.O=S(=O)(Nc1ncccn1)c1ccc(N=Cc2ccccc2O)cc1.[Co+2]
inactive: [1] 25.4% | [2] 23.2% | [3] 26.6% | [4] 27.7% | [5] 32.2% | [6] 25.1%

Cc1ccc(-c2cc(-c3ccco3)c(C#N)c(=O)[nH]2)cc1
inactive: [1] 13.5% | [2] -8.55% | [3] -13.5% | [4] 16.4% | [5] -10% | [6] 6.8%

CC(C)(C)NC1=C([N+](=O)[O-])CCCC1
inactive: [1] 4.25% | [2] 6% | [3] -1.05% | [4] -19.6% | [5] 11.9% | [6] 4.5%

CC1(C(=O)O)CCC2(C)CCC3(C)C(=CC(=O)C4C5(C)CCC(OC6OC(C(=O)O)C(O)C(O)C6OC6OC(C(=O)O)C(O)C(O)C6O)C(C)(C)C5CCC43C)C2C1 (stereo not given)
inactive: [1] 13.6% | [2] 3.95% | [3] -2.25% | [4] 24.8% | [5] 15.8% | [6] 19.2%

CC(C)=NOC(=O)Nc1cccc2c1OCO2
inactive: [1] -30.3% | [2] -19.4% | [3] -12% | [4] -14.8% | [5] -35.5% | [6] 4.25%

c1ccc(-c2coc(-c3ccccc3)c2)cc1
inactive: [1] -16.2% | [2] -11.8% | [3] -17.6% | [4] -12.2% | [5] -9.35% | [6] -1.9%

Nc1cnc(N)nc1
inactive: [1] -8.4% | [2] -18.8% | [3] -21.6% | [4] -24.4% | [5] 11.8% | [6] -17.2%

CC(=O)CCC1(C)CCCC(C)(C)CC1=O (stereo not given)
inactive: [1] -1.3% | [2] 5.15% | [3] 3.75% | [4] -9.55% | [5] -28% | [6] -12.2%

CCCCOC(=O)c1cccc2c1-c1ccccc1C2=O
inactive: [1] 9.75% | [2] -6.55% | [3] -2% | [4] -14.9% | [5] 13.8% | [6] -0.7%

CC1(C)N=C(/C=N/O)C(C)(C)N1O
inactive: [1] 6.65% | [2] 0.55% | [3] 6.15% | [4] 6.3% | [5] -4.95% | [6] -18.7%

CC(=O)OCC1OC(n2c(-c3ccc(C)cc3)cc(-c3ccccc3)c(C#N)c2=S)C(OC(C)=O)C(OC(C)=O)C1OC(C)=O (stereo not given)
inactive: [1] 17.9% | [2] 9.35% | [3] 6.15% | [4] -8.55% | [5] 27.9% | [6] 27.8%

C/C([O-])=C(/c1nc(-c2ccc([N+](=O)[O-])o2)no1)[n+]1cc(C)ccc1C
inactive: [1] 19.3% | [2] 14% | [3] 18.9% | [4] 21.3% | [5] 7.55% | [6] 16.1%

O=CN(Cc1ccccc1)Cc1ccccc1
inactive: [1] 5.15% | [2] 8.2% | [3] 3.65% | [4] 0.95% | [5] -3.8% | [6] -12.6%

CCN(CC)CCCNc1ccc2nnn3c4ccc(O)cc4c(=O)c1c23
inactive: [1] -15.6% | [2] -7.9% | [3] -7.35% | [4] 25.3% | [5] -6.5% | [6] 6.65%

COC(=O)c1cc(C)n(C)c(=O)c1C#N
inactive: [1] 12.6% | [2] 12.5% | [3] -0.85% | [4] 22.1% | [5] 13.9% | [6] 2.9%

COc1ccc(C(=O)c2ccc(OC)cc2OC)cc1
inactive: [1] -4.15% | [2] 1.7% | [3] 21.4% | [4] -23.1% | [5] 3.05% | [6] 1.3%

COc1ccc(C2S/C(=C\c3cccc([N+](=O)[O-])c3)C(=O)N2NC(=O)Cc2ccccc2)cc1 (stereo not given)
inactive: [1] 0.65% | [2] -21.2% | [3] 3.85% | [4] -58.6% | [5] 36% | [6] 12.4%

C=COCCC(C(=O)OCC)C(=O)OCC
inactive: [1] 13.5% | [2] 26.5% | [3] 17.8% | [4] 4.2% | [5] 40.6% | [6] 13.1%

N#CSCC(=O)CCC(=O)O
inactive: [1] -2.75% | [2] 0.7% | [3] -8.8% | [4] -15% | [5] 3.75% | [6] -1.1%

NC1=NC=N/C(=N\c2ccccn2)C1N (stereo not given)
inactive: [1] -13.3% | [2] -9.95% | [3] -5.4% | [4] -32.2% | [5] -11.2% | [6] -8.6%

CC(=O)OC1CCC(OC(C)=O)[C@H]2[C@@H]1[C@@H]1S[C@H]2c2ccccc21 (stereo not given in full)
inactive: [1] 1% | [2] -1.55% | [3] -0.45% | [4] 11.1% | [5] 12.2% | [6] -1.15%

CC1(C)C(CC(=O)O)CCCC1CC(=O)O (stereo not given)
inactive: [1] 12.2% | [2] 0.95% | [3] 4.15% | [4] 2.15% | [5] -11.4% | [6] 49.2%

Cc1nc(C(=O)O)c(C(=O)O)[nH]1
inactive: [1] -4.4% | [2] -15.1% | [3] -10.9% | [4] -1.7% | [5] -7.75% | [6] 1.2%

O=C1CC2CCC(C1)S2=O (stereo not given)
inactive: [1] 19.6% | [2] -10.5% | [3] 17.5% | [4] 23% | [5] 12.8% | [6] 18.5%

CC(=O)[O-].O=S(=O)(Nc1ncccn1)c1ccc(N=Cc2ccccc2O)cc1.O=S(=O)(Nc1ncccn1)c1ccc(N=Cc2ccccc2O)cc1.[Cu+2]
inactive: [1] -7.4% | [2] -21.6% | [3] -17.4% | [4] -8.25% | [5] -17.6% | [6] -1.35%

Cc1cccc(C)c1Nc1ncnc2c1cnn2C
inactive: [1] -11.6% | [2] -12.5% | [3] -1.2% | [4] -6.55% | [5] 9.95% | [6] -13.9%

CCN(CC)CCCNc1c2c(nc3c(OC)cccc13)CCCC2
inactive: [1] -38.4% | [2] 10.7% | [3] -6.7% | [4] -41.6% | [5] 5.95% | [6] -2.45%

CCOP(=O)(CCCCCCP(=O)(OCC)OCC)OCC
inactive: [1] 30.4% | [2] 18.4% | [3] -0.2% | [4] -31.1% | [5] 8.45% | [6] 32.9%

C=CCCCCCCCCC(=O)NCc1ccncc1
active: [6] 86.7%
inactive: [1] 56.2% | [2] 29.2% | [3] 59.5% | [4] 50.4% | [5] 41.7%

CNC(=S)n1ncnc1N
inactive: [1] 11% | [2] -5.95% | [3] -2.9% | [4] -17.8% | [5] -3.75% | [6] 8.25%
